In the library only some 2.4% were active in any assay of this set; here they are far more common.
POLI inh: inhibitors of human DNA polymerase iota; Potency, µM (highest dose often 115 µM), for the others: top-dose activity, negative = inhibition, usual class: inhibitors; Q9UNA4; hit rate 1% among 390,000; Pol iota fluorescent replication assay, 10 min; AID 588590
Target sequence (Q9UNA4 whole entry, looked up): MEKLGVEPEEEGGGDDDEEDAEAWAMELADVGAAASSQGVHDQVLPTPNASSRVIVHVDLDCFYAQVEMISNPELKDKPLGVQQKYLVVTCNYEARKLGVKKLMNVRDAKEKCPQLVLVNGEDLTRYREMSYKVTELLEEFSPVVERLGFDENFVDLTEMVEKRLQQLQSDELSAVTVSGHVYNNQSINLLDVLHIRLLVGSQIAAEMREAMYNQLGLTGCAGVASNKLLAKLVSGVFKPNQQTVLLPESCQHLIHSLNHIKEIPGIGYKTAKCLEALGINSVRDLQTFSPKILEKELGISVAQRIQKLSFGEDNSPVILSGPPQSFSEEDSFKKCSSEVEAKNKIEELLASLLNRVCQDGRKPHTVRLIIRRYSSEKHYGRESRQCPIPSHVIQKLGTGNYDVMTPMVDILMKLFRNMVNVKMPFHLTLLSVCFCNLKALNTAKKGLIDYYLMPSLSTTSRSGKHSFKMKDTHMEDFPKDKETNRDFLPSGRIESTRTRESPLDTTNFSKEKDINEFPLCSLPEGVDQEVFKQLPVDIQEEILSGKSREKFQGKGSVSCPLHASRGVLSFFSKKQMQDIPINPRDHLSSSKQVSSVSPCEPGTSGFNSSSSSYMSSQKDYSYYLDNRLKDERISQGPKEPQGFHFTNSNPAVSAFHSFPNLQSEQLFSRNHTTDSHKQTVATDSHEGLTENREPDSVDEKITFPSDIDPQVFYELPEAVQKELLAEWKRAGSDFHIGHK
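Fluorescent replication assay read twice, at 0 min and 10 min after adding 50 nM (final) substrate. Enzyme (10 nM) and compounds were first incubated 15 min at room temperature; enzyme-free buffer wells were negative controls.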
Pol kappa inh: inhibitors of human DNA polymerase kappa; Q9UBT6; purified Pol kappa, fluorescent DNA synthesis assay, 10 min; Potency, µM (titrated, usually from 107 µM), without a hit: at the top dose activity, negative = inhibition, most hits filed as inhibitors; hit rate 0.53% among 400,000; AID 588579; also: % is scaled to controls: 0 for no effect and ±100 for the full control effect
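10 nM Pol kappa preincubated 15 min at room temperature with compounds, then reaction started with substrate at 50 nM final. Fluorescence read kinetically at 0 and 10 min; buffer-only wells served as negative control.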
Pol beta inh: blocks human DNA polymerase beta activity. P06746. Pol beta primer extension/strand displacement, fluorescence kinetic. Potency, µM (doses to about 114 µM), inactives show top-dose activity change, negative = inhibition, hits mostly inhibitors. hit rate 1.3% among 340,000. AID 485314; also: % is scaled to controls: 0 for no effect and ±100 for the full control effect
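Values derive from four-parameter Hill fits of normalized kinetic data: reads at 0 and 10 min following addition of 50 nM substrate to 10 nM Pol beta preincubated 15 min with compound.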
FEN1 inh: blocks human flap endonuclease 1; P39748; Potency, µM (highest dose often 114 µM), for the others: top-dose activity change, negative = inhibition, most hits filed as inhibitors; hit rate 0.35% among 390,000; AID 588795; Recombinant FEN1 flap cleavage, fluorescence, 15 min; also: % is scaled to controls: 0 for no effect and ±100 for the full control effect; nearly all actives have a fitted effect of over 65% in size
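With each library titrated from low to high concentration, compounds met 10 nM FEN1 for 15 min at room temperature before 50 nM substrate was added; readings at 0 and 15 min fed four-parameter Hill curve fits.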
TDP1 block: blocks human tyrosyl-DNA phosphodiesterase 1 | recombinant TDP1, AlphaScreen DNA substrate cleavage | Potency, µM (series often up to 130 µM), for inactives: at the highest dose activity change, negative = inhibition, most hits filed as inhibitors | hit rate 0.28% among 350,000; also: % is scaled to controls: 0 for no effect and ±100 for the full control effect; nearly all actives have a fitted effect of over 40% in size
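Recombinant human Tdp1 (E. coli-expressed, 1 nM final) preincubated with compounds 15 min at room temperature, then 5'-biotin/3'-phosphotyrosine-FITC DNA substrate (15 nM final) added for 5 min. AlphaScreen beads (10 ug/ml final) added 10 min; cleavage lowers signal.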
Pol eta inh: DNA polymerase eta (human) inhibition; hit rate 1.2% among 390,000; AID 588591; recombinant Pol eta, fluorescent DNA replication assay; Q9Y253; Potency, µM (titrated, usually from 114 µM), for the others: top-dose activity change, negative = inhibition, actives largely listed as inhibitors; also: % is scaled to controls: 0 for no effect and ±100 for the full control effect
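Pol eta at 10 nM preincubated with compounds 15 min at room temperature; reaction started with fluorescent substrate (50 nM final) and read kinetically at 0 and 10 min.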
The depositor's hits bear a star; ? = inconclusive; nt = no result shown; ! = a repeat was not active; [ ] = another dose, or the depositor's remark. Calls follow the shape of the dose curve; as a rule, active = well fitted curve in the direction sought with a large enough effect; inconclusive = small, poorly fitted or top-dose-only effect, or another doubt; inactive = no such curve, though single readings can be large; an effect the other way counts as inactive or inconclusive. Potency is read from the fitted curve at half-maximal effect.

SMILES	POLI inh	Pol kappa inh	Pol beta inh	FEN1 inh	TDP1 block	Pol eta inh
O=c1c2ccccc2nc(CSc2ncnc3nc[nH]c23)n1-c1ccccc1Cl	-16%	-12%	40µM*	3%	-3%	-2%
CCN(CC)C(=O)c1ccc2c(c1)C1C(Cl)C(Sc3ccccc3[N+](=O)[O-])CC1C(C(=O)O)N2 (stereo not drawn)	?	?	50µM*	?	3%	18µM*
C[C@H](N)C(=O)N[C@@H](C)C(=O)N[C@@H](Cc1ccccc1)C(=O)CCl	nt	0%[19.4 µM]	nt	nt	10%	nt
O=C(O)c1ccc2c(c1)C1C(Cl)C(Sc3ccccc3[N+](=O)[O-])CC1C(c1cccc([N+](=O)[O-])c1)N2 (stereo not drawn)	?	50µM*	?	?	-6%	22µM*
Cc1[nH]n(-c2ccccc2)c(=O)c1C(c1ccc([N+](=O)[O-])cc1)c1c(C)[nH]n(-c2ccccc2)c1=O	0.71µM*	-3%	7%	0%	3%	-6%
CC(C)(C)OC(=O)C(Br)CCBr (stereo not drawn)	nt	12%[60.1 µM]	nt	nt	6%	nt
CCN1C(=O)C(=Cc2ccc(C)s2)C(=O)N(CC)C1=S	0%	-13%	?	-11%	-5%	25µM*
C=CCn1c(O)c(/C(CC)=N/NC(=S)Nc2ccccc2)c(=O)[nH]c1=O	-20%	-10%	11%	2%	40µM*	-6%
COP(=S)(OC)Oc1nc(Cl)c(Cl)cc1Cl	nt	-7%[60.1 µM]	nt	nt	21%	nt
O=C1NC(=O)N(c2ccccc2)C(=O)/C1=C\c1ccc([N+](=O)[O-])o1	nt	nt	7.9µM*	nt	nt	nt
Cc1ccc(C2NC(=S)NC(c3ccc(C)cc3)C23C(=O)NC(=O)NC3=O)cc1 (stereo not drawn)	8%	-7%	32%	5%	4%	-10%
Cc1cc(/C=C2/C(=O)NC(=O)N(C)C2=O)c(C)n1-c1ccccc1	-20%	10%	-2%	-3%	-3%	-9%
Cn1cccc1/C=C1/C(=O)NC(=O)N(Cc2ccc(F)cc2)C1=O	40µM*	71µM*	1%	-6%	nt	79µM*
COC1=CC(=O)OC(CCc2ccccc2)C1 (stereo not drawn)	nt	nt	nt	nt	15%	nt
CC[C@]1(O)CC(O[C@@H]2CC(N(C)C)C(O)C(C)O2)c2c(cc3c(c2O)C(=O)c2c(O)cccc2C3=O)C1C(=O)OC (stereo partly drawn)	nt	6.3µM*	nt	nt	9%	nt
COc1ccc(-n2c(O)c(/C=C3\C=Nc4ccc(Br)cc43)c(=O)[nH]c2=O)cc1	7.9µM*	-5%	-13%	-34%	nt	-16%
CCn1c(=O)oc2cc(NC(=O)CCl)ccc21	94%	-8%	17%	-1%	3%	-16%
O=C1NC(=S)NC(=O)C1=Cc1ccc(Br)s1	?	?	9%	?	10%	22µM*
C=CCn1c(O)c(/C(C)=N/NC(=S)Nc2ccccc2)c(=O)[nH]c1=O	?	-19%	6%	-6%	nt	-2%
C=CCN1C(=O)NC(=O)/C(=C/c2cccn2C)C1=O	?	-9%	2%	-3%	-1%	0%
ClC=CCl	nt	nt	nt	nt	21%	nt
C=CCOCC1CO1 (stereo not drawn)	nt	nt	nt	nt	10%	nt
CC1CC2CCC(O2)C(C)C(=O)OC(C)CC2CCC(O2)C(C)C(=O)OC(C)CC2CCC(O2)C(C)C(=O)OC(C)CC2CCC(O2)C(C)C(=O)O1 (stereo not drawn)	nt	0%[60.1 µM]	nt	nt	4%	nt
O=C(O)Cn1cc(/C=C2\C(=O)NC(=O)N(c3ccc(Br)cc3)C2=O)c2ccccc21	32µM*	-17%	22%	?	nt	?
CCCBr	nt	nt	nt	nt	7%	nt
SMILES	POLI inh	Pol kappa inh	Pol beta inh	FEN1 inh	TDP1 block	Pol eta inh
CC[C@@]1(O)CC(O)c2c(cc3c(c2O)C(=O)c2c(O)ccc(O)c2C3=O)C1C(=O)OC (stereo partly drawn)	nt	25µM*	nt	nt	8%[56.1 µM]	nt
CCc1ccccc1NC(=O)Nc1cc(C(=O)NCc2ccc(C(C)C)cc2)ccc1N1CCCC1	1%	-5%[60.1 µM]	-1%	33%	-1%	-15%
O=C(O)c1cccc2c1NC(c1cccc([N+](=O)[O-])c1)C1CC(Sc3ccccc3[N+](=O)[O-])C(Cl)C21 (stereo not drawn)	?	?	?	-26%	10%	32µM*
Cc1c2ccncc2c(C)c2c1[nH]c1ccccc12	14µM*!	?	4µM*	12µM*	50µM*	?
CCCc1cc(=O)oc2cc(OCc3ccc(C(=O)O)o3)ccc12	113%	-16%	71µM*	-1%	nt	?
COC(=O)Cn1cc(/C=C2\C(=O)NC(=O)N(c3ccccc3)C2=O)c2ccccc21	?	-3%	5%	?	nt	-3%
c1ccc(C2CO2)cc1 (stereo not drawn)	nt	nt	nt	nt	11%	nt
C[C@@]12CC[C@@H]3c4ccc(O)cc4C[C@H](CCCCCCCCCS(=O)CCCC(F)(F)C(F)(F)F)[C@H]3[C@@H]1CC[C@@H]2O (stereo partly drawn)	nt	?	nt	nt	13%[56.1 µM]	nt
CCC(C)c1ccc(N2C(=O)NC(=O)/C(=C/c3cccn3CCOc3ccc(C)cc3)C2=O)cc1 (stereo not drawn)	35µM*	-74%	11%	0%	3%	7%
CCCC[N+](=O)[O-]	nt	nt	nt	nt	12%	nt
Cc1cc(/C=C2/C(=O)NC(=O)N(Cc3ccco3)C2=O)c(C)n1-c1ccccc1O	45µM*	-33%	28µM*	0%	6%	50µM*
COc1ccccc1-c1n[nH]c(=S)n1Cc1ccco1	nt	nt	?	nt	4%	nt
COc1ccc(-n2c(O)c(/C=C3\C=Nc4ccc(Br)cc43)c(=O)[nH]c2=O)c(OC)c1	?	-15%	20%	?	nt	79µM*
CC(=O)Nc1cc(Cl)c(N=Cc2ccc(O)cc2O)cc1Cl	?	-8%[60.1 µM]	10µM*	7%	5%	79µM*
c1nc[nH]n1	nt	nt	nt	nt	5%	nt
Cc1ccc([N+](=O)[O-])cc1C	nt	nt	nt	nt	17%	nt
CC(=O)[C@@H]1CC[C@H]2[C@@H]3CC[C@@H]4CC(=O)CC[C@]4(C)[C@H]3CC[C@]12C	nt	8%[19.4 µM]	nt	nt	6%	nt
COc1ccc(CN2C(=O)NC(=O)/C(=C/c3cc(OC)c(OC)c(OC)c3)C2=O)cc1	21%	-7%	-2%	-16%	nt	1%

Screening data (PubChem BioAssay)
